We go through three compounds from PubChem BioAssay AID652020 (National Center for Advancing Translational Sciences (NCATS), 2013).

This is one part of the list. Records with an inconclusive call do not appear. A number with no mark means an inactive call. Calls come from the whole dose curve; as a rule, active = well fitted curve in the direction sought with a large enough effect; inconclusive = small, poorly fitted or top-dose-only effect, or another doubt; inactive = no such curve, though single readings can be large or run the other way.

Sequence of Glutathione reductase, mitochondrial (Homo sapiens) (P00390 whole entry, looked up): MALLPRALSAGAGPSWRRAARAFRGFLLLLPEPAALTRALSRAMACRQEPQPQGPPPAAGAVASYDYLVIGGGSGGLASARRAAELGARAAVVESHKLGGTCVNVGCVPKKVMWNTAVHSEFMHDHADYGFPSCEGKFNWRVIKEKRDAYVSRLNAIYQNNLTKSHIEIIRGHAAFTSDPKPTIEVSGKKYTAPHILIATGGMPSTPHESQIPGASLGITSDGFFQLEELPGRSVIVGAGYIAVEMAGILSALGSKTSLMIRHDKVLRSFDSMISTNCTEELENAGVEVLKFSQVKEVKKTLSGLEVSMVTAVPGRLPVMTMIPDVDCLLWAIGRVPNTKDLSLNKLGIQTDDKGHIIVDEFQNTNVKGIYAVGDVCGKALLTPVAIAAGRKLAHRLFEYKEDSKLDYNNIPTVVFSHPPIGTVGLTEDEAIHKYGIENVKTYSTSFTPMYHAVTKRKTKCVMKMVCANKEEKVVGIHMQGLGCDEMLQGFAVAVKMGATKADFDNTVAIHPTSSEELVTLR

The experiment addresses Glutathione reductase, mitochondrial (Homo sapiens) (UniProt P00390). The experiment can be described thus: qHTS Assay for Inhibitors of Mammalian Selenoprotein Thioredoxin Reductase 1 (TrxR1): Counterassay in Glutathione Reductase (GR). To be noted: purified GR, DTNB reduction absorbance 405 nm kinetic; series mostly up to 57.1 µM; activity change, negative = inhibition: at the top concentration. The source says: The selenoprotein thioredoxin reductase (TrxR; EC 1.8.1.9) is a FAD containing homodimeric pyridine nucleotide-disulfide oxidoreductase with many cellular roles. Together with NADPH and its prime substrate thioredoxin (Trx), the enzyme forms the core of the Trx system. The mammalian Trx system exerts a wide spectrum of functions including redox regulation, antioxidant defense, regulation of transcription factors as well as support of cell growth and replication. Many of these functions involve the reduction of Trx, which may subsequently reduce a number of different substrates including ribonucleotide reductase, peroxiredoxins or NFkB. Mammalian TrxR itself also has a broad substrate specificity, reducing both protein and non-protein substrates, including low molecular weight compounds such as dehydroascorbate, lipoic acid, ubiquinone, and juglone. In addition, several drugs in clinical use for anticancer treatment are indeed known to target TrxR1. This assay is counterassay using a yeast glutathione reductase (GR) assay. The desired outcome is inactivity in this assay. NIH Molecular Libraries Probe Production Network [MLPCN] NIH Chemical Genomics Center [NCGC] MLPCN Grant: MH090846 Assay Provider: Elias Arner, Karolinska Institute
Three microliters of reagents (100 microM NADPH and 60 nM hGR or 100 microM NADPH as no-enzyme control) was dispensed into 1,536-well black clear-bottomed plates (Buffer: 0.1 M potassium phosphate, pH 7.4/10 mM EDTA, 0.01 % Tween-20). Compounds (23nl) was transferred via Kalypsys pin tool equipped with 1536-pin array. The plates were incubated for 15 min at room temperature, and 1microl aliquot of 500 microM NADPH was added, immediately followed by a 1 microl aliquot of 15 mM DTNB (3 mM final concentration) to start the reaction. The plate was transferred to a ViewLux high-throughput CCD imager (Perkin-Elmer, Wellesley, MA) where kinetic measurements (one read per 5 min for 6 reads, total time 25 min) of the TNB absorbance was acquired using a 405 excitation filter.
Take `Cc1ccccc1-c1nc(CS(=O)(=O)CC(=O)N2CCc3ccccc3C2)c(C)o1`: the “activity change, negative = inhibition” value was -11%.
`CC1CCN(C(=O)c2ccc(S(=O)(=O)Cc3cc(F)ccc3F)c([N+](=O)[O-])c2)CC1`: the “activity change, negative = inhibition” value is -12.9%.
Take `O=C(/C=C/c1ccco1)Nc1cccc(-c2nc3ccccc3[nH]2)c1`: the “activity change, negative = inhibition” value is -21.6%.
